# Screening data (PubChem)
# Rows were chosen to be rich in hits. Some 2.4% of all compounds tested hit in one or more screens of this group.
# D2 PAM-1: HTS Assay for Positive Allosteric Modulators of the Human D2 Dopamine Receptor: Primary Screen for Potentiators; hit rate 0.34% among 340,000; AID 485347, 2010; HEK293 T-REx D2, calcium flux, EC20 dopamine potentiation; potentiation, % at 10 µM;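 active = potentiation over 3 SD above the plate norm, cut at about 30% in these data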; note: 0% is about no effect
# Target sequence (P14416 whole entry, looked up): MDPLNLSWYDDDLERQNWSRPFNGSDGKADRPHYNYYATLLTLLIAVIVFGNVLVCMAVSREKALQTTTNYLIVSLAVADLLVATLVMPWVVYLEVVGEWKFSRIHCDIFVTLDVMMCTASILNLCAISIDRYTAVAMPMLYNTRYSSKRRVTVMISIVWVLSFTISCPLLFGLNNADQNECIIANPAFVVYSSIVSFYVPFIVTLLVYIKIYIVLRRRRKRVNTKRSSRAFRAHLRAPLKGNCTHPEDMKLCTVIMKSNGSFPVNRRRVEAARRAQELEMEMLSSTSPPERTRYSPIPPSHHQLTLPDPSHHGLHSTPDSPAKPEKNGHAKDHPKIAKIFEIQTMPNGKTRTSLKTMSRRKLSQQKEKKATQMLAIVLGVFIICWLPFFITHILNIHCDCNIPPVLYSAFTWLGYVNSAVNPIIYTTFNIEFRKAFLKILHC
#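 Calcium flux readout, no-wash dye, 1 read/s. Inducible HEK293 Trex D2 line, overnight 30 C. Compound alone 180 s (agonist flags), then EC20 dopamine, another 180 s to score potentiation.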
# D2 antagonist: HTS Assay for Allosteric Antagonists of the Human D2 Dopamine Receptor: Primary Screen for Antagonists | D(2) dopamine receptor (Homo sapiens), P14416 | HEK293 TREx D2 cells, calcium flux, dopamine EC80 | inhibition, % at 10 µM | hit rate 2% among 340,000; in the data active = inhibition above about 30%; inactive = below that, where a call was filed; note: 0% is about no effect
#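 Antagonism is scored as inhibition of an EC80 dopamine-evoked calcium signal in a force-coupled, tetracycline-inducible HEK293 T-REx D2 line, with compound present 180 s before agonist.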
# D2 ag-1: Beta-Arrestin HTS for Positive Allosteric Modulators of the Human D2 Dopamine Receptor: Agonists. D(2) dopamine receptor (Homo sapiens), P14416. DiscoveRx PathHunter D2 beta-arrestin, luminescence, 90 min; 100% = 57 uM dopamine signal. activation, % (no concentration beside the values). hit rate 0.084% among 360,000. AID 624465, 2012; in the data active = activation above about 40%
#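 DiscoveRx PathHunter D2 beta-arrestin cells (2,100/well) attached overnight, then compound-stimulated 90 min at 37 C in HBSS/10 mM HEPES/0.1% Tween-20 buffer; beta-galactosidase complementation read by luminescence after 1 h at ambient temperature. Dopamine 57 uM final (EC100) as control.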
# D2 PAM-2: Beta-Arrestin HTS for Positive Allosteric Modulators of the Human D2 Dopamine Receptor: Potentiators | D(2) dopamine receptor (Homo sapiens), P14416 | DiscoveRx D2 beta-arrestin cells, luminescence, 90 min; 100% = 57 uM dopamine signal | potentiation, % (test concentration not listed) | hit rate 0.23% among 360,000; in the data active = potentiation above about 50%
#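 PathHunter D2 cells, attached overnight at 37 deg C, received compound in DMSO plus dopamine at EC20 (50 nM final) for 90 min at 37 deg C. Beta-arrestin recruitment was read as luminescence after 1 h with detection reagent at ambient temperature.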
# D2 ag-2: HTS Assay for Allosteric Agonists of the Human D2 Dopamine Receptor: Primary Screen for Agonists; D(2) dopamine receptor (Homo sapiens), P14416; HEK293 T-REx D2 cells, calcium flux agonist mode; activation, % at 2 µM; hit rate 0.53% among 340,000;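 active = activation over 3 SD above normal in the single-dose calcium agonist read, cut at about 30% in these data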; note: 0% is about no effect
#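 Tetracycline-induced HEK293 T-REx cells with force-coupled D2 receptor, plated overnight at 30 C, loaded with no-wash calcium dye. After a 10 s baseline, compound was pin-added and calcium flux read kinetically for 180 s; calcium rises flagged agonists.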
# Numbers without * were called inactive; ? = inconclusive; · = not tested or not shown.
SMILES,D2 PAM-1,D2 antagonist,D2 ag-1,D2 PAM-2,D2 ag-2
Cc1cc(OCC(=O)O/N=C(\N)Cc2cccs2)ccc1Br,2.4,48.7*,2.4,-2.1,-0.2
CC(C)c1ccc(NC(=S)N2CCN(Cc3ccccc3)CC2)cc1,3.0,-14.7,-2.6,-4.4,0.3
CCOc1ccc(NC(=S)N2CCN(S(=O)(=O)c3ccccc3)CC2)cc1,-9.5,16.3,-2.1,4.3,39.4*
Cc1nn2c(=O)cc(COC(=O)c3ccc(NC(=O)C4CCCCC4)cc3)nc2s1,10.9,·,·,·,0.5
CCCN1C2CCCC1CC(NC(=O)c1ccc(Br)cc1)C2 (stereo unspecified),-1.2,-24.8,0.0,-15.2,1.1
CC(=O)N(C(C)=O)c1nc2nc(C)cc(C)n2n1,10.2,102.1*,-3.5,-1.3,-1.3
CC(=O)N1c2ccc(S(=O)(=O)NCC3CCC(C(=O)Nc4cc(C)cc(C)c4)CC3)cc2CC1C (stereo unspecified),·,·,·,·,0.1
Oc1ccc(C(=S)N2CCCCCC2)cc1,-3.4,37.0*,-0.1,0.7,-0.1
COc1ccc(Cc2c(C)nn(-c3nc(C)c(C(=O)Nc4cccc(C(C)=O)c4)s3)c2C)cc1,-8.8,·,·,·,-1.8
CC(C)C(NC(=O)c1ccco1)C(=O)NCC(c1ccco1)N(C)C (stereo unspecified),33.3*,12.4,-3.2,-7.2,0.3
CCOC(=O)c1c(C)oc2c1c(C(c1ccccc1)N1CCOCC1)c(O)c1ccccc12 (stereo unspecified),-2.6,57.4*,-2.3,?,-1.6
COc1cc(C(=O)O/N=C(\N)Cc2ccc([N+](=O)[O-])cc2)cc(OC)c1OC,0.4,3.3,?,?,-0.3
CCCCC(CC)CNC(=O)c1ccc(Cn2c(=O)[nH]c3cc(OC)c(OC)cc3c2=O)cc1 (stereo unspecified),3.7,·,·,·,0.1
O=c1c2c(n3cnnc3n1-c1ccccc1)-c1ccccc1CC21CCCCC1,-2.4,4.8,-0.4,6.9,0.2
COc1ccc(C(=O)OCC(=O)N2CCN(C(=O)c3ccco3)CC2)c(OC)c1OC,·,·,0.3,-6.8,·
COc1ccc(OCc2cc(/C=N\NC(=O)c3ccccc3)ccc2OC)cc1,-1.0,12.1,2.4,5.5,0.5
C=CCc1ccc(OCC(O)CN2CCc3ccccc3C2)c(OC)c1 (stereo unspecified),-13.2,47.0*,-2.8,-27.7,0.4
Cc1c(CC(=O)N2CCCCC2)c(=O)oc2cc3occ(C(C)(C)C)c3cc12,0.1,·,·,·,3.1
COCCCN1CCN(C2Cc3ccccc3Sc3ccc(Cl)cc32)CC1 (stereo unspecified),-27.6,107.0*,-3.1,-42.4,1.2
O=C(NCC1CCCN(Cc2ccccc2F)C1)c1cccc(C(F)(F)F)c1 (stereo unspecified),-15.1,31.5*,-4.8,-9.8,1.5
O=C(O)CN=C1CC(c2ccccc2)CC(=O)/C1=C(/O)CCCN1C(=O)c2ccccc2C1=O (stereo unspecified),30.6*,-5.7,-1.7,0.6,0.5
COc1ccc(-n2c(CCC(=O)O)ccc2-c2ccc(F)cc2)c(OC)c1,32.2*,6.6,1.4,-9.8,0.0
COc1ccc(Cc2nnc(NC(=O)c3cccs3)s2)cc1OC,39.9*,-4.4,0.7,-3.1,0.8
COc1ccc2c(c1)sc1ncc(C(=O)NCc3ccc(Cl)cc3)c(=O)n12,-0.1,·,·,·,-0.3
COC(=O)CN(c1ccc(F)cc1)S(=O)(=O)c1ccccc1,·,47.5*,-1.4,-4.0,4.0
SMILES,D2 PAM-1,D2 antagonist,D2 ag-1,D2 PAM-2,D2 ag-2
CSc1ncc(Cl)c(C(=O)N(C)c2ccccc2)n1,·,·,·,·,-0.7
Cc1cccc2c(=O)cc(CSc3ccccc3NC(=O)C(C)(C)C)[nH]c12,3.7,·,·,·,0.2
CCOc1ccc(N(C)S(=O)(=O)c2ccc3c(c2)C(C)(C)C(=O)N3C)cc1,-4.1,·,·,·,-0.6
CC(C)c1cc(-c2nc(-c3ccccc3)no2)n[nH]1,11.0,·,·,·,0.7
COCCn1c(=O)[nH]c2cc(C(=O)NCCN3CCN(c4ccccc4)CC3)ccc2c1=O,-28.1,143.5*,?,-0.3,83.5*
CN(C(=O)CS(=O)(=O)Cc1ccccc1Cl)c1ccccc1,-12.3,3.3,1.0,4.0,0.5
C/C(CCN1CCCCc2nc(C)c(C)cc21)=N\O[C@H](C)c1cn([C@H](CO)Cc2ccccc2)nn1,1.9,-2.2,·,·,-0.9
O=C(Nc1ccc(Cl)cc1)c1ccc2ncsc2c1,-19.5,40.1*,?,-5.5,-0.4
CC1CCCN(S(=O)(=O)c2ccc(S(=O)(=O)N3CCC4(CC3)OCCO4)cc2)C1 (stereo unspecified),0.3,39.7*,-4.3,-12.9,0.5
Cc1ccc(S(=O)(=O)NC(C)C(=O)NC(C)c2cccs2)cc1 (stereo unspecified),31.9*,-1.0,-2.6,-3.1,0.4
CCCCNC(=O)N1CCc2ccccc2C1,3.9,-5.3,-3.0,-13.7,-1.4
Brc1ccc(C=Nc2ccc(Nc3ccccc3)cc2)s1,12.4,-12.7,?,87.4*,2.2
Cc1cnc2c(c1SCC(=O)Nc1ccc(F)cc1F)c(=O)n(C)c(=O)n2C,5.6,·,·,·,-0.5
O=C(O)c1nn(CCOc2ccccc2F)c(=O)c2ccccc12,32.6*,-11.4,-7.6,-3.9,0.8
CCOc1ccc(C2=C(C(=O)CC)Sc3nncn3N2C(=O)CC)cc1,-6.6,·,·,·,0.8
CCOc1ccccc1NC(=O)N1CCN(Cc2cc(=O)n3nc(-c4ccc(C)cc4)sc3n2)CC1,-5.3,·,·,·,-0.3
Cc1ccc(C(=O)O/N=C(\N)c2cccnc2)cc1[N+](=O)[O-],-3.2,-4.8,7.3,66.2*,-0.4
CCc1ccc(NC(=O)CC2C(=O)N(c3cccc(OC)c3)C(=O)N2C2CCCC2)cc1 (stereo unspecified),-3.5,·,·,·,0.0
CCCCN(C(=O)Cc1cccc(F)c1)c1c(N)n(CCC)c(=O)[nH]c1=O,6.0,36.5*,0.4,0.2,2.0
CN=c1scc(-c2ccc([N+](=O)[O-])cc2)n1/N=C/c1ccco1,7.1,-3.4,-0.4,8.0,-0.2
CCCN(CCC)C(=O)Cn1c(=O)n(-c2ccc(CC)cc2)c(=O)c2ccc(C(=O)NCCc3ccccc3)cc21,19.7,·,·,·,-0.3
COc1ccc(CCn2c(N)cc(=O)[nH]c2=S)cc1OC,33.9*,-16.0,-3.1,-20.0,0.3
Fc1ccc(/C=N/n2c(C3CCCCC3)n[nH]c2=S)cc1,7.1,50.2*,?,-5.9,0.2
Cc1ccc(CN2CCN(/N=C/c3ccc(C(F)(F)F)cc3)CC2)cc1,-3.2,-25.9,1.1,-15.2,-0.1
CC1CCN(C(=O)CSc2nc3ccccc3[nH]2)CC1,-14.6,16.5,-2.5,-15.1,-0.6
